38 molecules from PubChem BioAssay (NCI) can be followed below.

Molecules are shown by their SMILES. About 83,000 compounds went through this panel and 20% of them were active in at least one assay; those are over-represented in the sample as a whole.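 Cell lines were cultured in 96-well plates, exposed to a single compound concentration, and assessed for percent growth 48 hours later.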 Calls of active or inactive are those of the source. Rule for the calls: active = growth percent below 10; inactive = the rest.

The experiment has as its system HOP-62 NSCLC. As to the kind of experiment: NCI-60 one-dose screen, 48 h (100 = growth as untreated, 0 = no growth, -100 = all killed). The settings on record: 10 µM unless noted.
Consider `COc1cc(Cn2ncc3ccc(NC(=O)c4cc5ccccc5oc4=N)cc32)cc(OC)c1OC`, for which the growth is 64.9% (inactive).
Next, `N=C1C(c2nc(-c3ccc(Br)cc3)cs2)=C(O)CN1Cc1cccnc1`: 43.6% (inactive); `COc1ccc(/C=C/c2c(C(=O)/C=C/c3cccs3)c(C)nc3ccccc23)cc1`: 93.2% (inactive).
Next, `N#C/C(=C\c1ccc(Br)cc1)n1nnc2cc(F)c(F)cc21`: 25.9% (inactive); `C[C@@H]1N=C(c2ccc3ccccc3n2)Nc2nc3ccccn3c2C1=O`: 75.1% (inactive); `CCCCc1ccc(Nc2ccc(Nc3ccc(CCCC)cc3S(=O)(=O)O)c3c2C(=O)c2ccccc2C3=O)c(S(=O)(=O)O)c1`: 99.5% (inactive).
The value for `COc1ccc(OC)c2c1[nH]c(=O)c1c3ncccc3cn21` was 31.7% (inactive); that for `COc1ccc(NC(=O)CSc2nc(C)c(C(C)=O)n2-c2ccc(Cl)cc2)cc1` was 88.5% (inactive).
For `COc1cccc(-c2nn(-c3ccccc3)cc2-c2ccnc(NCCNC(=O)Nc3cccc(C(F)(F)F)c3)c2)c1`, the growth is 9.97% (active).
Next, `O=C(NCCCNc1cc(-c2cn(-c3ccccc3)nc2-c2cccc(O)c2)ccn1)c1ccccc1`: 47% (inactive); `Cc1cc(NCc2cc(Nc3ccnc4cc(Cl)ccc34)ccc2F)nc(N2CCCC2)n1`: -13.3% (active).
The value for `Oc1ccc(CN2CCC(N3CCOCC3)CC2)c2cccnc12` was 17.2% (inactive).
As to `CCN(CC)c1nc(SCC(=O)Nc2nc3ccc(C)cc3s2)nc(-c2ccccc2)c1C#N`, the growth was 91.9% (inactive).
The value for `Clc1cccc(Cl)c1C(Nc1nc2ccccc2s1)Nc1nc2ccccc2s1` was 99.7% (inactive); that for `C[C@H]1[C@H]2[C@H]3CC[C@@H]4[C@@]5(C)C/C(=C/c6cccnc6)C(=O)C(C)(C)[C@@H]5CC[C@@]4(C)[C@]3(C)CC[C@]23CO[C@]1(C)[C@@H](C(=O)/C=C\c1cccnc1)C3` was -13.6% (active); that for `O=c1ccn2nc3ccccc3c2[nH]1` was 88.4% (inactive).
Next, `COc1ccccc1NC(=O)N/C(N)=N/c1nc2ccccc2s1`: 32.7% (inactive); `COc1c(CCC[P+](c2ccccc2)(c2ccccc2)c2ccccc2)cc2c(c1OC)OCO2`: 15.1% (inactive); `COc1ccc(C(=O)Nn2c(NCC(=O)N3c4ccccc4Sc4ccccc43)nnc2-c2ccc(O)cc2)cc1`: 103% (inactive).
With `COc1ccc(-c2nc3c(c(=O)n2C(C)=O)C(c2ccc(Cl)cc2)c2sc4c(Cl)cccc4c2O3)cc1` (stereo not drawn), the growth is -5.72% (active).
Next, `Cc1nc2c(c(N3CCCc4ccccc43)n1)CCC2`: 4.68% (active); `CC1=C([Se]CC(OC(=O)CC[Se]c2ccccc2)C(=O)NCCCCCC(=O)OCc2ccccc2)C(=O)c2ccccc2C1=O` (stereo not drawn): -15.1% (active).
Next, `Cc1cc(NCCCCNc2ccnc3cc(Cl)ccc23)nc(Nc2ccc(C(=O)N3CCCC3)cc2)n1`: 92.5% (inactive); `Cc1ccc(N(C(=O)CCc2c[nH]c3ccccc23)[C@H](C(=O)Nc2ccc(Cl)cc2)c2cccc([N+](=O)[O-])c2)cc1`: 68% (inactive); `O=c1[nH]c2ccccc2n1C1CCN(CCOc2ccccc2)CC1`: 96.7% (inactive).
The value for `c1ccc2c(c1)nc(CN1CCOCC1)n1cc(N3CCCC3)nc21` was 87.5% (inactive).
As for `CC/C=C1/C(=O)C=C[C@@H]1C/C=C\CCCC(=O)O`, the growth is 80.4% (inactive).
The value for `COC(=O)[C@]12CC[C@@H](C)[C@H](C)[C@@H]1C1=CC[C@@H]3[C@@]4(C)C(C=O)=C[C@@](C)(COS(C)(=O)=O)C4[C@H](O)C[C@@]3(C)[C@]1(C)CC2` (stereo partly drawn) was -63.6% (active); that for `CCCCCCCCn1ccc2cc(NC(=O)Cn3cc(CN4CCCC4)nn3)ccc21` was 74% (inactive).
Consider `CCCCCCCOc1c(OC)cc(C2CC(=O)Nc3c2c(C)nn3-c2nc3ccccc3[nH]2)cc1OC` (stereo not drawn), for which the growth is -22.6% (active).
Take `COc1cc(-c2nc(N3CCN(C)CC3)c3ccccc3n2)cc(OC)c1OC`: the growth is 47.3% (inactive).
Regarding `CCC(CO)Nc1nc2ccc(Cl)cc2c2ccccc12` (stereo not drawn), the growth was 60.3% (inactive).
Next, `NS(=O)(=O)c1ccc(-n2nc(C(=O)N/N=C\c3ccc(F)cc3)cc2-c2ccc(Cl)cc2)cc1`: 74.1% (inactive); `O=S(=O)(NCCCNc1cc(-c2c(-c3cccc(O)c3)nc3sccn23)ccn1)c1cccc(Cl)c1`: 72.8% (inactive).
Next, `CC(=O)n1c(-c2ccc(Cl)cc2)nc2c(c1=O)C(c1ccc(Cl)cc1)c1sc3c(Cl)cccc3c1O2` (stereo not drawn): 7.03% (active); `C=C(C)[C@@H]1CC[C@]2(C(=O)NC3CCCCC3)CC[C@]3(C)[C@H](CC[C@@H]4[C@@]5(C)CCC(=O)C(C)(C)[C@@H]5CC[C@]43C)[C@@H]12`: 97.7% (inactive); `O=[N+]([O-])c1ccc(-c2cc(-c3ccc(Nc4nc(Nc5ccc(Cl)cc5)nc(Nc5ccc(Cl)cc5)n4)cc3)no2)cc1`: 87.4% (inactive).
Next, `Cc1c2c(c(C)c3c1oc1cc(O)ccc13)C(=O)N(CCN1CCCCC1)C2=O`: 80% (inactive).
